Hits are enriched below; roughly 12% of the tested compounds scored in any of these assays.
Shiga inhibitor: blocks Shiga toxin action in Vero cells; Vero cells, Shiga toxin protein synthesis inhibition reporter; inhibition, % at 38.7 µM; 290,000 compounds, 9.2% hits; AID 2315; in the data active = inhibition mostly above about 28%, no sharp cut-off; inactive = mostly below about 43%; note: 0% is about no effect
CHX counter: counter-screen hit for Shiga toxin inhibitors, cycloheximide; cell reporter, cycloheximide protein synthesis inhibition counterscreen; max response, %; 300,000 compounds, 12% hits; AID 2314; in the data active = max response mostly above about 13%, no sharp cut-off; inactive = mostly below about 14%; note: read at 38.3 µM for the half of the compounds with a filed dose; 0% is about no effect
Sm TGR inh: S. mansoni TGR enzyme inhibition; Q962Y6; purified TGR, DTNB reduction, TNB absorbance 405 nm; Potency, µM (top dose mostly 114 µM), inactives show at the highest dose activity change, negative = inhibition, most hits filed as inhibitors; 360,000 compounds, 3% hits; active = well fitted inhibition curve with a large enough effect; inconclusive = small, poorly fitted or top-dose-only effect; inactive = no such curve, though single readings can be large or run the other way; note: potency is the fitted concentration of half-maximal effect; % is set by controls: 0 for no effect and ±100 for the full control effect; nearly all actives have a fitted effect of over 60% in size
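Kinetic colorimetric format: TGR-catalysed, NADPH-driven DTNB reduction monitored via TNB absorbance. Enzyme dispensed at 20 nM; compound exposure 15 min at room temperature before reaction start.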
FMDV inh: blocks foot and mouth disease virus. 410,000 compounds, 1.2% hits. FMDV antiviral cell-based qHTS. Potency, µM (series often up to 57.9 µM), for the others: at the top dose activity change, negative = inhibition, hits mostly inhibitors; calls by dose curve; tested in HEK293T cells; note: read-out not given here; potency is the fitted concentration of half-maximal effect; % is set by controls: 0 for no effect and ±100 for the full control effect; nearly all actives have a fitted effect of over 45% in size
Starred values were filed as active, the others as inactive; ? = inconclusive; nt = no result given; ! = a repeat was not active.

SMILES | Shiga inhibitor | CHX counter | Sm TGR inh | FMDV inh
Cc1[nH]n(-c2ccccc2)c(=O)c1C=NC1CCCCCC1 | 38.7 | 20.0* | 29.9% | 38.5%
COc1ccc(-c2noc(-c3ccccc3NC(=O)c3cc(OC)c(OC)c(OC)c3)n2)cc1 | nt | nt | 0.1% | ?
CC(C)(C)c1ccc(-c2noc(CCC(=O)Nc3cccnc3)n2)cc1 | 3.6 | -3.2 | -2.7% | -23.0%
O=C(CCC1CCCN(C(=O)c2ccc3c(c2)OCCO3)C1)NCc1ccccc1F (centres undefined) | 77.1* | 48.4* | 12.6% | 22.0%
COc1cccc(-n2c(=O)c3c(C)c(C)sc3n(CC(=O)NCCc3ccc(OC)c(OC)c3)c2=O)c1 | nt | nt | -4.0% | -12.3%
CN(C)c1ccc(NC(=O)c2cccc(N3C(=O)C4C5C=CC(C5)C4C3=O)c2)cc1 (centres undefined) | 144.3 | 62.0* | ? | 7.2%
Cn1c2ccccc2c2cc(C(=O)NNC(=O)CCl)sc21 | -6.7 | 7.3 | 39.8µM* | 15.8µM*
O=C(c1cccc(F)c1)N1CCC2(CCCN(c3ccccn3)C2)CC1 | nt | nt | nt | 13.7%
COc1cc(OC)c(NC(=O)N2CCCn3nc(C)cc32)cc1Cl | nt | nt | 8.1% | -15.7%
C/C(=N\NC(=S)NC1CCCCC1)c1ccc(O)cc1 | 23.1 | 7.5 | -4.7% | -8.7%
COc1ccc(C2C(C(N)=O)=C(C)Nc3nc(CCCO)nn32)c(OC)c1 (centres undefined) | nt | nt | -3.4% | -10.3%
COc1ccccc1NS(=O)(=O)c1ccc2nc(CCl)[nH]c2c1 | -2.6 | 15.9 | 35.5µM* | -22.2%
Cc1cc(NC(=O)COC(=O)c2cc([N+](=O)[O-])ccc2N2CCOCC2)ccc1Br | nt | nt | 5.7% | 31.6µM*
COc1ccc2c(Cl)c(C(=O)NN)sc2c1 | 27.2 | 25.5 | -18.7% | nt
COc1ccccc1N(CC(=O)Nc1ccc2c(c1)OCCO2)S(=O)(=O)c1ccc(C)cc1 | 47.0* | 32.1* | 10.4% | 26.3%
Cc1cc(C)c2c(CC(=O)Nc3ccc(S(=O)(=O)Nc4nc(C)cc(C)n4)cc3)coc2c1 | nt | nt | -2.4% | 56.5%
CCCCC(c1nnnn1CS(=O)(=O)c1ccc(C)cc1)N1CCN(C)CC1 (centres undefined) | -23.8 | -7.2 | 10µM* | 4.2%
CCCC1Oc2ccccc2C(=O)N(CC(=O)c2ccc3c(c2)OCCO3)C1=O (centres undefined) | 28.6 | 20.6* | -8.5% | 9.2%
CCOC(=O)Nc1nnc(/C=C/c2ccc(OC)cc2)s1 | 2.6 | 23.6* | -0.3% | 10.7%
COc1cc(Cl)c(C)cc1NC(=O)CCn1cnc2onc(-c3ccc(F)cc3)c2c1=O | nt | nt | -2.5% | 0.0%
CCOc1ccc(NC(=O)CCNS(=O)(=O)c2ccc3c(c2)CCCC(=O)N3)cc1 | nt | nt | 3.4% | -2.3%
COc1ccccc1C(=O)NC(=S)/C=C1/N(C)c2ccccc2C1(C)C | 44.0 | 14.0* | -3.0% | ?
Cc1ccc(OCC(=O)N2CCOCC2)cc1C | 44.3* | 30.8* | 0.4% | 0.0%
CC1CCN(C(c2ccc(F)cc2)c2sc3nc(-c4ccco4)nn3c2O)CC1 (centres undefined) | nt | nt | -11.1% | 12.0%
Cc1ccc(-c2cnc(C3CC3)o2)cc1S(=O)(=O)Nc1ccc(F)cc1Cl | nt | nt | -3.2% | 46.5%
SMILES | Shiga inhibitor | CHX counter | Sm TGR inh | FMDV inh
Oc1ccc(Cl)cc1C=NN1CCCCCC1 | nt | nt | nt | 20.1%
CCc1ccc(NC(=O)c2cc(=O)c3ccc(C)c(C)c3o2)cc1 | nt | nt | -5.7% | -12.9%
Cc1ccc(S(=O)(=O)Cc2ccc(C(=O)N3CCCCCC3)o2)cc1 | -15.6 | -0.8 | 15.8µM* | -14.0%
Cc1ccc(-c2cc(=O)c3cc(C)ccc3[nH]2)cc1 | 59.4*! | 43.0*! | -9.9% | -44.6%
CC(C)NC(=O)C1CCN(C2CCN(Cc3cn[nH]c3-c3ccccc3)CC2)CC1 | -2.4 | -3.0 | -0.7% | -3.9%
COc1ccc(N2CCN(c3oc(-c4ccccc4C)nc3S(=O)(=O)c3ccccc3)CC2)cc1 | nt | nt | 9.8% | -17.3%
CC(=O)c1ccc(NC(=O)c2ccc(C)c(Br)c2)cc1 | 73.5* | 59.8* | ? | 22.7%
CCOc1ccccc1-c1nnc2n1N=C(c1ccccc1OC)CS2 | -4.2 | -3.7 | nt | nt
CCN1C(=O)[C@H]2[C@@H](c3ccc(-c4ccc(F)cc4)c(OC)c3)N[C@@](CC(C)C)(C(=O)OC)[C@H]2C1=O | nt | nt | 39.8µM* | nt
COc1ccc(S(=O)(=O)N(C)CC(=O)Nc2ccc3c(c2)OCO3)cc1OC | 16.4 | 7.8* | -3.1% | -0.6%
CCc1ccccc1Nc1cc(C(=O)NC(C)c2ccccc2)c2ccccc2n1 (centres undefined) | nt | nt | 7.6% | 2.6%
Cc1nc2ccc(C(=O)Nc3ccc(N(C)C)cc3)cc2s1 | nt | nt | nt | 34.6%
CCCCn1c(SCC(=O)NCc2ccco2)nnc1-c1ccco1 | 2.1 | 1.9 | 44.7µM* | 33.4%
CCOC(=O)c1cc2occc2n1CC(=O)N1CCCc2ccccc21 | 12.9 | 11.8 | 8.91µM* | -12.0%
O=C(Cn1[nH]c(=O)c2ccccc2c1=O)NC1CCCCCC1 | 19.1 | 16.7 | 11.7% | 26.4%
COc1cccc2c1Oc1ncccc1N(c1ccc(C(=O)NCc3cccc(C)c3)s1)C2 | nt | nt | -7.5% | 0.0%
O=C(N/N=C1/CC2C=CCC12)c1cccs1 (centres undefined) | 80.3* | 42.1* | -3.5% | 10.1%
Cc1ccc(SCCC(=O)N/N=C/c2ccncc2)cc1 | -8.4 | -0.8 | 21.9% | -20.3%
COC(=O)C(C)Oc1ccc(-c2nccc(-c3cccs3)n2)cc1 (centres undefined) | 51.3* | 26.6* | 7.1% | 6.8%
Cn1c(=O)oc2cc(S(=O)(=O)Nc3ccc4c(c3)OCCO4)ccc21 | 42.4 | 15.6 | -8.7% | -19.9%
O=C(O)c1cc(NN=Nc2cccc([N+](=O)[O-])c2)cc([N+](=O)[O-])c1 | -6.1 | -2.3 | -5.8% | -13.3%
Cc1ccc(-c2noc(CCCOc3ccc(Cl)cc3Cl)n2)cc1 | 13.2 | -1.8 | 25.6% | 21.5%
O=C(N/N=C/c1coc2ccccc2c1=O)c1cn(-c2ccccc2)nc1-c1ccccc1 | -14.1 | 0.4 | 3.9% | -24.4%
CNc1ccc(Br)cc(C(=O)/C=C/c2ccc(Cl)cc2Cl)c1=O | -4.1 | 2.1 | 3.55µM* | 10µM*
CC1(C)COC(/C=C/c2ccc([N+](=O)[O-])cc2)=N1 | 83.9* | 55.7* | -17.6% | -0.1%
SMILES | Shiga inhibitor | CHX counter | Sm TGR inh | FMDV inh
Cc1csc2nc(-c3cccc(NC(=O)C(C)C)c3)cn12 | nt | nt | 2.2% | -5.0%
Cc1cc(C)c(NC(=O)CCS(=O)(=O)c2cc3c(cc2Cl)NC(=O)CO3)c(C)c1 | nt | nt | 1.7% | -26.4%
Fc1cccc(Cc2noc(CN3CCSCC3)n2)c1 | 0.7 | 9.5 | -23.3% | 11.0%
CCOC(=O)c1cc(CC)sc1N1C(=O)CC(Sc2ncccc2C(=O)O)C1=O (centres undefined) | -6.7 | -3.8 | 25.1µM* | -9.6%
CCOc1ccc(-n2cc(-c3ccccc3)c3c(N4CCC(C)CC4)ncnc32)cc1 | nt | nt | 0.6% | -18.9%
O=C(NCc1ccccc1Cl)c1cc(=O)[nH]c2ccc(S(=O)(=O)N3CCCCC3)cc12 | nt | nt | 0.0% | -12.1%
Cc1ccc(-c2noc(CN3CCC(C(N)=O)CC3)n2)cc1 | 84.1* | 41.2* | ? | 68.1%
O=C(Cc1ccc(Cl)cc1Cl)OCC(=O)N1CCCCC1 | 42.0 | 21.6* | 9.4% | 30.3%
NC(=O)N/N=C/c1cn(-c2ccccc2)nc1-c1cccnc1 | 8.5 | 13.5 | 4.3% | 13.8%
Nc1ccc(Br)c2cccnc12 | 12.6 | 8.4 | 50.1µM* | -7.2%
COc1ccccc1NC(=O)CCc1nc(-c2ccccc2F)no1 | 40.0 | 15.8* | -20.9% | 9.5%
OCC[C@H]1C[C@H](O)[C@@H](O)[C@@]2(OCc3ccccc32)O1 | nt | nt | 44.7µM* | -4.1%
COc1ccc(NC(=O)c2cccc3ccccc23)cc1OC | nt | nt | nt | 1.2%

High-throughput results from PubChem.
